The text below walks through data of PubChem BioAssay (NCATS).

“And” between values parts separate entries of the source, which are not always exact repeats. Equal values may be shown once. Results filed as inconclusive are left out. The source made the active and inactive calls. Calls follow the shape of the dose curve; as a rule, active = well fitted cell-killing curve with a large enough effect; inconclusive = small, poorly fitted or top-dose-only effect; inactive = flat fitted curve, though single readings scatter.
Potency is read from the fitted curve at half-maximal effect.

One assay is described as follows: Cellular viability qHTS for adrenocortical cancer (ACC) cell line SW-13 (AID 1963989). Also: nearly all actives have a fitted effect of over 65% in size.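 As to activity (max response): cells grown in serum-free medium with ITS supplement; % is scaled to controls: 0 for no effect and ±100 for the full control effect.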 The note with it: SW-13 ACC cells viability, CellTiter-Glo, 48 h; activity (max response): stronger effect = lower value. The method, boiled down:
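SW-13 cells in ITS-supplemented serum-free DMEM were plated overnight, then exposed for 48 h at 37C to compound titrations (up to 46 uM final). Viability was read by CellTiter-Glo luminescence; four-parameter logistic fits gave IC50 and efficacy.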
Background: Quantitative high-throughput screening tests each substance at several concentrations.
Consider `CC(C)(C)C(O)C(Oc1ccc(Cl)cc1)n1cncn1` (configuration not stated), for which the activity (max response) was -16.3% (inactive). For the compound `CN(C)[C@@H]1C(=O)C(C(N)=O)=C(O)[C@@]2(O)C(=O)C3=C(O)c4c(O)cccc4[C@@](C)(O)[C@H]3C[C@@H]12`, the activity (max response) was 15% (inactive) and 6.24% (inactive). In the case of `COc1ccc(C(c2ccc(OC)cc2)C(Cl)(Cl)Cl)cc1`, the Potency was 28.2 µM (active). With `CC1=C(O)C(=O)C=C2C1=CC=C1[C@@]2(C)CC[C@@]2(C)[C@@H]3C[C@](C)(C(=O)O)CC[C@]3(C)CC[C@]12C`, the Potency is 4.47 µM (active). Consider `Nc1nc(N)nc(NC2CC2)n1`, for which the activity (max response) is -6.71% (inactive). For the compound `C[C@]12COC(=O)C[C@@H]1CC[C@@H]1[C@@H]2CC[C@@]2(C)[C@H]1CC[C@]2(C)O`, the activity (max response) is -23.6% (inactive). Regarding `C[CH2][Hg][S]c1ccccc1C(=O)O`, the Potency is 2.59 µM (active). Turning to `Cc1ccc(-c2nc3ccc(C)cn3c2CC(=O)N(C)C)cc1`, the activity (max response) was -1.33% (inactive). Regarding `Cc1nnc2n1-c1sc(CCC(=O)N3CCOCC3)cc1C(c1ccccc1Cl)=NC2`, the activity (max response) was 5.36% (inactive).

As to `CC(C)[C@H]1C(=O)N[C@H](CO)Cc2c[nH]c3cccc(c23)N1C`, the activity (max response) was -2.75% (inactive).

Regarding `COc1cc(CC(C)N)cc2c1OCO2` (configuration not stated), the activity (max response) was -21.8% (inactive). Still for that read-out and setting: to `C=CC(=O)NCNC(=O)C=C` belongs -0.888% (inactive). Turning to `COC(=O)[C@@]12OC[C@]34[C@H]([C@@H](O)[C@@H]1O)[C@@]1(C)CC(=O)C(O)=C(C)[C@@H]1C[C@H]3OC(=O)[C@H](OC(=O)/C=C(\C)C(C)C)[C@@H]24`, the Potency was 6.31 µM (active). For the compound `O=[N+]([O-])c1cc([As](=O)(O)O)ccc1O`, the activity (max response) is 2.65% (inactive).

Consider `CCCN1CCC[C@@H]2Cc3nc(N)ncc3C[C@H]21`, for which the activity (max response) is 3.03% (inactive). For `O=S(=O)(CC1CS1)c1ccc(Oc2ccccc2)cc1` (configuration not stated), the activity (max response) was -6.36% (inactive).

Consider `C[C@H]1O[C@@H](O[C@H]2[C@@H](O)C[C@H](O[C@H]3[C@@H](O)C[C@H](O[C@H]4CC[C@@]5(C)[C@H](CC[C@@H]6[C@@H]5CC[C@]5(C)[C@@H](C7=CC(=O)OC7)CC[C@]65O)C4)O[C@@H]3C)O[C@@H]2C)C[C@H](O)[C@@H]1O`, for which the Potency is 0.0184 µM (active). Take `C[N+]1(C)[C@@H]2CC[C@H]1CC(OC(=O)C(CO)c1ccccc1)C2` (some centres not stated): the activity (max response) is -4.66% (inactive). The same measure, in the same setting: to `CCOC(=O)Nc1ccc(NCc2ccc(F)cc2)cc1N` belongs -1.78% (inactive). For `CCN(CC)CCc1c[nH]c2ccccc12`, the activity (max response) is -11.9% (inactive).

For `CC(C)NCC(O)c1ccccc1Cl` (configuration not stated), the activity (max response) is 5.55% (inactive). Consider `CCCCCCCCCCCCCCCC[N+](C)(C)C`, for which the Potency is 7.31 µM (active). Turning to `C#CCOC(C(=O)OCCN(C)C)(c1ccccc1)c1ccccc1`, the activity (max response) is 15.9% (inactive). With `CCC1(CC)C(=O)NC(=O)NC1=O`, the activity (max response) was -9.27% (inactive). Same read-out and setting: the same measure for `CCCCOC(=O)c1ccccc1C(=O)OCc1ccccc1`: 0.138% (inactive); for `COc1cc(CCN)cc(OC)c1OC`: -7.31% (inactive); for `C[C@]12Cc3cn[nH]c3C[C@@H]1CC[C@@H]1[C@@H]2CC[C@@]2(C)[C@H]1CC[C@]2(C)O`: -0.402% (inactive) and -24.7% (inactive). On the same count and under the same terms, the same measure for `C[C@]12CC[C@H]3[C@@H](CC[C@@]45O[C@H]4C(O)=C(C#N)C[C@]35C)[C@H]1CC[C@H]2O`: -2% (inactive). Consider `CC(=O)c1c(O)c(C)c(O)c(Cc2c(O)c3c(c(C(=O)/C=C/c4ccccc4)c2O)OC(C)(C)C=C3)c1O`, for which the activity (max response) was -2.92% (inactive).

Take `CN(C)CCc1c[nH]c2cccc(OP(=O)(O)O)c12`: the activity (max response) is -5.41% (inactive). `CCC(C)(C)c1ccc(O)cc1`: the activity (max response) is 0.304% (inactive).

`O=c1cccc2n1CC1CNC[C@H]2C1`: the activity (max response) was -2.44% (inactive). For `COP(=S)(OC)Oc1ccc(Sc2ccc(OP(=S)(OC)OC)cc2)cc1`, the activity (max response) was 9.16% (inactive). Regarding `c1ccc2nc(N3CCNCC3)ccc2c1`, the activity (max response) is -8.05% (inactive). The same measure, in the same setting: to `O=[N+]([O-])c1c2ccccc2cc2ccccc12` belongs 8.46% (inactive); to `COc1c2c(cc3c1OCO3)CCN(C)C2`, -10% (inactive); to `CC[N+]1(C)CCCC(OC(=O)C(O)(c2ccccc2)c2ccccc2)C1` (configuration not stated), 0.735% (inactive).

On to `COP(=S)(OC)Oc1ccc(S(=O)(=O)N(C)C)cc1`, for which the activity (max response) is -2.83% (inactive). On to `O=C(CCCN1CCC2(CC1)C(=O)NCN2c1ccccc1)c1ccc(F)cc1`, for which the activity (max response) is -12.3% (inactive).

The next assay in a line: Cellular viability qHTS for adrenocortical cancer (ACC) cell line NCI-H295R (AID 1963990). Also: nearly all actives have a fitted effect of over 60% in size.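 As to activity change, negative = viability loss: 0% = DMSO only wells and -100% = full killing with cytotoxic reference compound.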 The following applies: CellTiter-Glo ATP luminescence, 48 h; series mostly up to 46.1 µM; activity change, negative = viability loss: at the top concentration. The method, boiled down: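 Luminescent ATP read-out (CellTiter-Glo, 20 min RT) after 48 h drug exposure of NCI-H295R cells; a titration up to 46 uM final. Data normalized to doxorubicin (100% inhibition) and DMSO (0%); 4-parameter fit gives IC50, max response.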
Consider `CN(C)[C@@H]1C(=O)C(C(N)=O)=C(O)[C@@]2(O)C(=O)C3=C(O)c4c(O)cccc4[C@@](C)(O)[C@H]3C[C@@H]12`, for which the Potency entry was “inactive”.

Take `COc1ccc(C(c2ccc(OC)cc2)C(Cl)(Cl)Cl)cc1`: the Potency was 28.2 µM (active). On to `Nc1nc(N)nc(NC2CC2)n1`, for which the “activity change, negative = viability loss” value is -12.3% (inactive). For `C[C@]12COC(=O)C[C@@H]1CC[C@@H]1[C@@H]2CC[C@@]2(C)[C@H]1CC[C@]2(C)O`, the “activity change, negative = viability loss” value was -5.36% (inactive). As to `COc1cc(CC(C)N)cc2c1OCO2` (configuration not stated), the “activity change, negative = viability loss” value is -19% [at 92.7 µM] (inactive). On to `C=CC(=O)NCNC(=O)C=C`, for which the “activity change, negative = viability loss” value was 2.78% [at 92.7 µM] (inactive). On to `COC(=O)[C@@]12OC[C@]34[C@H]([C@@H](O)[C@@H]1O)[C@@]1(C)CC(=O)C(O)=C(C)[C@@H]1C[C@H]3OC(=O)[C@H](OC(=O)/C=C(\C)C(C)C)[C@@H]24`, for which the Potency is 12.6 µM (active). Regarding `O=[N+]([O-])c1cc([As](=O)(O)O)ccc1O`, the “activity change, negative = viability loss” value was 8.15% (inactive). For `CCCN1CCC[C@@H]2Cc3nc(N)ncc3C[C@H]21`, the “activity change, negative = viability loss” value was -27.1% (inactive). Regarding `C[C@H]1O[C@@H](O[C@H]2[C@@H](O)C[C@H](O[C@H]3[C@@H](O)C[C@H](O[C@H]4CC[C@@]5(C)[C@H](CC[C@@H]6[C@@H]5CC[C@]5(C)[C@@H](C7=CC(=O)OC7)CC[C@]65O)C4)O[C@@H]3C)O[C@@H]2C)C[C@H](O)[C@@H]1O`, the Potency is 0.0651 µM (active). For the compound `C[N+]1(C)[C@@H]2CC[C@H]1CC(OC(=O)C(CO)c1ccccc1)C2` (some centres not stated), the “activity change, negative = viability loss” value was -6.09% (inactive). Turning to `CCOC(=O)Nc1ccc(NCc2ccc(F)cc2)cc1N`, the “activity change, negative = viability loss” value is 6.21% (inactive).

Regarding `CCN(CC)CCc1c[nH]c2ccccc12`, the “activity change, negative = viability loss” value is -11.2% [at 178 µM] (inactive). For the compound `CC(C)NCC(O)c1ccccc1Cl` (configuration not stated), the “activity change, negative = viability loss” value was 0.644% (inactive). For `CCCCCCCCCCCCCCCC[N+](C)(C)C`, the Potency was 8.2 µM (active). For `CCCCOC(=O)c1ccccc1C(=O)OCc1ccccc1`, the “activity change, negative = viability loss” value is -1.21% [at 92.7 µM] (inactive). Turning to `COc1cc(CCN)cc(OC)c1OC`, the “activity change, negative = viability loss” value is -4.95% [at 92.7 µM] (inactive). As for `C[C@]12Cc3cn[nH]c3C[C@@H]1CC[C@@H]1[C@@H]2CC[C@@]2(C)[C@H]1CC[C@]2(C)O`, the “activity change, negative = viability loss” value is -8.1% (inactive). As to `CC(=O)c1c(O)c(C)c(O)c(Cc2c(O)c3c(c(C(=O)/C=C/c4ccccc4)c2O)OC(C)(C)C=C3)c1O`, the “activity change, negative = viability loss” value is -1.07% (inactive). In the case of `CN(C)CCc1c[nH]c2cccc(OP(=O)(O)O)c12`, the “activity change, negative = viability loss” value is -11.1% [at 92.7 µM] (inactive). Still for that read-out and setting: to `CCC(C)(C)c1ccc(O)cc1` belongs -32.3% (inactive); to `O=c1cccc2n1CC1CNC[C@H]2C1`, 6.37% (inactive).

Take `COP(=S)(OC)Oc1ccc(Sc2ccc(OP(=S)(OC)OC)cc2)cc1`: the “activity change, negative = viability loss” value is 1.84% (inactive). For `c1ccc2nc(N3CCNCC3)ccc2c1`, the “activity change, negative = viability loss” value was 5.27% (inactive). For `O=[N+]([O-])c1c2ccccc2cc2ccccc12`, the “activity change, negative = viability loss” value is 6.71% [at 92.7 µM] (inactive). On to `COc1c2c(cc3c1OCO3)CCN(C)C2`, for which the “activity change, negative = viability loss” value is -12.3% (inactive). Still for that read-out and setting: the same measure for `CC[N+]1(C)CCCC(OC(=O)C(O)(c2ccccc2)c2ccccc2)C1` (configuration not stated): 7.14% (inactive); for `COP(=S)(OC)Oc1ccc(S(=O)(=O)N(C)C)cc1`: -2.6% (inactive).
